# Source: PubChem BioAssay (National Center for Advancing Translational Sciences (NCATS))
# Sampled rows, rich in hits. Any-hit rate of the full collection: about 4.8%.
# ATXN2 expr inh: ATXN2 expression inhibition; HEK-293 ATXN2-luciferase reporter, luminescence, 24 h; Potency, µM (highest dose often 57 µM), for the others: at the highest dose activity change, negative = inhibition, most hits filed as inhibitors; actives 0.72% (n = 360,000); further: potency means the concentration at half of the fitted maximal effect; on the % scale 0 is the no-effect control and ±100 the full control effect; nearly all actives have a fitted effect of over 55% in size
#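 qHTS (up to 57 uM final) was run with 24 h compound exposure of reporter cells at 37 °C. Each well was multiplexed: SteadyGlo luminescence measured ATXN2-luciferase expression after a fluorogenic Gly-Phe-AFC viability readout (25 uM final).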
# USP1 inh: USP1/UAF1 (human) deubiquitinase inhibition. O94782. actives 0.23% (n = 390,000). recombinant USP1/UAF1, Ub-Rhodamine cleavage fluorescence. Potency, µM (doses to about 57.1 µM), inactives show at the highest dose activity change, negative = inhibition, hits mostly inhibitors; further: potency means the concentration at half of the fitted maximal effect; on the % scale 0 is the no-effect control and ±100 the full control effect; nearly all actives have a fitted effect of over 60% in size
#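 1 nM enzyme complex + cpd, 15 min RT; start with Ub-Rho 150nM final; kinetic fluorescence ex 480/em 540, 6 reads q60 s. Buffer 50mM HEPES pH 7.8, 0.5mM EDTA, 0.1 mg/ml BSA, 1mM TCEP, 0.01% Tween-20.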
# S2 tox: cell viability loss in ATXN counter-screen. AID 651635. S2 cells (HEK-293 line with an ATXN2-luciferase reporter) viability, CellTiter-Fluor protease fluorescence, 24 h. actives 0.49% (n = 400,000). Potency, µM (series often up to 56.7 µM), hits mostly cytotoxic; further: potency means the concentration at half of the fitted maximal effect; nearly all actives have a fitted effect of over 40% in size
# IL1B secr inh: inflammasome signaling inhibition, IL-1 beta readout; THP-1 LPS/ATP IL-1B secretion, AlphaLISA, 16 h; stronger effect = lower value; activity change, % at 57.5 µM; actives 4.7% (n = 360,000); AID 743279; in the data active means activity change below about -50%; inconclusive means mostly about -30% to -49%; further: on the % scale 0 is the no-effect control and ±100 the full control effect
#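 Secreted IL-1B measured by AlphaLISA bead assay after 16 h compound exposure of THP-1 cells; compounds (final up to 57.5 uM) added 1 h before LPS (250 ng/mL) and ATP (1.25 mM) stimulation; lower signal means less secretion.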
# USP2a block: blocks human ubiquitin-specific protease USP2a | USP2 core, Ub-CHOP2 coupled fluorogenic reporter, 485/531 | Potency, µM (series often up to 38.3 µM), for the others: at the top dose activity change, negative = inhibition, usual class: inhibitors | actives 0.01% (n = 330,000) | AID 463254;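 further: potency means the concentration at half of the fitted maximal effect; plate controls were DMSO wells for no effect and full inhibition by NEM control for full effect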
# Target sequence (O75604 whole entry, looked up): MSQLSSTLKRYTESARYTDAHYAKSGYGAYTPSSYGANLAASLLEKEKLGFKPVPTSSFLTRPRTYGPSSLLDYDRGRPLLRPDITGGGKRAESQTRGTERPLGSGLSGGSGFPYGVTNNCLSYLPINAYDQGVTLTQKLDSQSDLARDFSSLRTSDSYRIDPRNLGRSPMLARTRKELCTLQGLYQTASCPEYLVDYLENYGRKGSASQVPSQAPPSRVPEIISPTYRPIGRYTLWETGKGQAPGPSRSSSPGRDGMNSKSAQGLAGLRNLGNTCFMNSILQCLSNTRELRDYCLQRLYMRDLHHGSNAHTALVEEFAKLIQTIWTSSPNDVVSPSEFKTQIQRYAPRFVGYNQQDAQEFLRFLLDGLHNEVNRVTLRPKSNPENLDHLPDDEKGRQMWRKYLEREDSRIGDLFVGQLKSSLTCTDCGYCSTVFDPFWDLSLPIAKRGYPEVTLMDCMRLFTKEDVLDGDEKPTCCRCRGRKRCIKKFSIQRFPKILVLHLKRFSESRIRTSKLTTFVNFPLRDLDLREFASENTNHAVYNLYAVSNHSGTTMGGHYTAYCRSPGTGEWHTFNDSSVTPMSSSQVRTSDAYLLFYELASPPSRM
#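 Cell-free coupled assay: 10nM USP2 core preincubated 30min RT with compound in Tris-HCl pH 8.0/CaCl2/CHAPS buffer, then 25nM Ub-CHOP2 and 25nM reporter substrate; fluorescence (Ex 485/Em 531) read after 60min RT, normalized to NEM inhibition, concentration-response curves fitted.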
# An asterisk follows results filed as active; i = inactive; ? = inconclusive; . = not tested or not shown; ! = not confirmed by another sample; [ ] = another dose, or the depositor's remark. Unless noted, the call rests on the fitted dose curve; in most records, active means well fitted curve in the direction sought with a large enough effect; inconclusive means small, poorly fitted or top-dose-only effect, or another doubt; inactive means no such curve, though single readings can be large; an effect the other way counts as inactive or inconclusive.
SMILES,ATXN2 expr inh,USP1 inh,S2 tox,IL1B secr inh,USP2a block
Cc1c(C(=O)NCc2cccc(Br)c2)oc2ccc3c(c12)C(=O)CC(C)(C)O3,.,-22%,.,.,.
CCOc1cc(CNC2CCCC2)cc(Cl)c1OCc1ccccc1,-16%,-15%,?,-24,1%
O=C(O)c1cc(N/N=C/c2ccncc2)ccc1Cl,-17%,-7%,i,8,1%
CCc1nc2ccc(C(=O)NC3CCN(Cc4ccccc4)CC3)cn2c1N(C)Cc1cc2ccccc2s1,?,.,?,-66*,.
O=C(/C=C/c1ccc(Cl)cc1Cl)NCCSCc1ccccc1,13%,-9%,i,-96*,-4%
Cc1ccc2nc(-c3ccncc3)cc(C(=O)N3CCOCC3)c2c1,11%,-4%,i,28,2%
COCC(=O)Nc1cc(C(=O)N2CC3CC4CC(C3)CC2C4)c2c(c1)nc(-c1ccncc1)n2C,.,.,i,.,.
Cc1cn([C@@H]2O[C@H](CO)[C@@H](O)[C@H]2F)c(=O)[nH]c1=O,8%,.,i,.,.
CCN(Cc1ccncc1)Cc1ccc2c(c1)CN(C(=O)c1cccc(-n3nc(C)cc3C)c1)CCO2,.,.,i,.,.
CCCSc1nc2c([nH]1)c(=O)n(C)c(=S)n2C,-17%,-7%,?,2,.
Cc1cc(F)ccc1C(O)c1ncc(-c2cccc3ccccc23)[nH]1 (stereo not drawn),-2%,.,i,15,.
O=C(NNC(=O)C1CC(c2cccs2)=NO1)Nc1ccccc1 (stereo not drawn),-4%,-25%,i,-6,1%
O=C(/C=C/c1c[nH]c2ccccc12)c1cccc2ccccc12,-6%,-23%,i,-108*,-7%
CC1CCc2c(sc(NC(=O)COc3ccccc3C(C)(C)C)c2C#N)C1 (stereo not drawn),8%,-20%,i,.,.
COc1ccccc1Nc1c2ccccc2nc2ccccc12,-15%,-12%,.,-93*,-4%
CCN1CCN(c2ccc(S(=O)(=O)N3CCCCC3)cc2NC(=O)Cc2ccc(OC)cc2)CC1,-14%,4%,i,-80*,-4%
COc1ccccc1C(=O)Nc1c(C(=O)N2CCN(C)CC2)oc2ccccc12,.,-18%,?,-60*,2%
Cc1ccc([C@H]2C(C#N)=C(N)Oc3cc(C)oc(=O)c32)o1,-27%,-13%,i,-106*,3%
O=C(NCCCN1CCOCC1)NC1CCCCC1,4%,-10%,i,21,0%
O=C(O)CC1c2ccccc2CCN1C(=O)Nc1cc(Cl)ccc1Cl (stereo not drawn),.,-14%,.,.,.
CN(C)CCN(C(=O)c1ccccc1Cl)c1nc2c(Cl)cccc2s1,-16%,-2%,i,-69*,0%
COc1cc(Cl)c(NS(=O)(=O)c2ccc(-c3ccc(=O)[nH]n3)o2)c(OC)c1,0%,-14%,i,-10,0%
CCCOP(=O)(OCCC)c1c([N+](=O)[O-])cc(C(F)(F)F)cc1[N+](=O)[O-],0%,-2%,i,-73*,1%
CC(CN1CCN(C)CC1)OC(=O)c1ccc(Cl)cc1 (stereo not drawn),2%,0%,i,-84*,1%
COc1cc(/C=C/C(=O)OC(C)C(=O)c2ccccc2)cc(OC)c1OC (stereo not drawn),20%,-17%,i,-7,1%
SMILES,ATXN2 expr inh,USP1 inh,S2 tox,IL1B secr inh,USP2a block
COc1ccccc1C1=NNC(=Nc2cccc(S(=O)(=O)N(C)C)c2)SC1,-22%,?,?,-72*,0%
Oc1ccc(Cl)c2cccnc12,13µM*!,1%,?,-30,.
Cn1cc(-c2coc3c(C(=O)NCc4cccs4)cccc23)cn1,-2%,.,i,-9,.
Cc1cc(C)c2nc(-c3ccncc3)cc(C(=O)N3CCN(Cc4ccccc4Cl)CC3)c2c1,-15%,-26%,i,-75*,-3%
Cc1cccc([C@H]2[C@@H]3C=CCC[C@@H]3C(=O)N2Cc2ccccc2)c1,-3%,-30%,i,22,-7%
NC(=O)c1sc2nc3c(c(-c4ccco4)c2c1N)CCCC3,.,-15%,i,-7,-1%
Cc1cnc(SCc2ccccn2)nc1C1CCCN(Cc2ccsc2)C1 (stereo not drawn),.,.,i,.,.
COc1cccc(/C=N/NC(=O)c2cc(-c3cccn3C)n[nH]2)c1O,?,-4%,?,80,0%
COC(=O)c1ccccc1C(=O)NCC1Cc2cc(-c3nc(C)cnc3C)ccc2O1 (stereo not drawn),.,.,i,.,.
Cc1cc2cc(CN(CCN(C)C)C(=S)NCc3ccco3)c(=O)[nH]c2cc1C,-16%[11.3 µM],-9%,i,-80*,-2%
CCn1c(-c2ccccc2)c(C(=O)CCl)c2ccccc21,.,-26%,4µM*,-108*,4%
COc1ccccc1CN1CCN(C(=O)c2cccc3ccccc23)CC1,-18%,-28%,?,-11,.
O=C1/C(=C/c2ccccc2F)SC(=S)N1CC(=O)N1CCCCC1c1cccnc1 (stereo not drawn),.,-18%,?,-61*,1%
COc1ccccc1NC(=O)c1cc([N+](=O)[O-])ccc1N1CCOCC1,4%,-21%,i,27,-2%
O=S(=O)(Nc1cc2nc3ccccc3nc2n1Cc1ccccc1)c1ccc(Cl)cc1,-24%,25µM*,.,-91*,7%
COc1ccc(-c2nn(C)c3sc(C(=O)Nc4cc(OC)c(OC)c(OC)c4)cc23)cc1OC,.,-23%,.,.,.
CC1=CCC2C(=O)N(c3cccc(C(=O)Nc4ccc(Cl)cc4)c3)C(=O)C2C1 (stereo not drawn),-13%,?,i,-80*,-1%
Cc1cc(C(=O)NCCN2Cc3ccccc3OC(c3ccccc3F)C2)no1 (stereo not drawn),.,.,i,.,.
CC(=O)Nc1cccc(-c2csc(Nc3cc(C)ccn3)n2)c1,?,-11%,.,-96*,-5%
Cc1c(C(=O)Nc2ccc(-c3nnc4n3CCCCC4)cc2)oc2ccc(Br)cc12,-23%,-4%,i,-65*,-6%
COc1ccc(/C=C/C(=O)Nc2ccc(-c3nnc4n3CCCCC4)cc2)c(OC)c1,-9%,-26%,i,-53*,0%
Cc1cc(Nc2ccccc2)nc(-c2ccccc2O)n1,17%,-25%,?,-17,3%
CCOc1ccc(CCN2C(=O)C(=O)N([C@@H](Cc3ccccc3)CN3CCC[C@H]3CN3C(=O)C(=O)NC[C@@H]3Cc3ccccc3)C[C@@H]2CC(C)C)cc1,?,.,?,-79*,.
Cn1cc(-c2coc3c(C(=O)NCc4cccc(Cl)c4)cccc23)cn1,-34%,.,?,-68*,.
CCNc1ccc(-c2nc(-c3ccncc3)no2)cc1[N+](=O)[O-],18%,-6%,i,.,.
